The values that follow come from PubChem BioAssay (NCI).

The panel holds about 83,000 compounds, 20% with a hit somewhere; the sample as a whole holds those more often.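 Activity criterion: percent growth below 10, measured after cells in 96-well plates were exposed to a single compound concentration for 48 hours.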 The source made the active and inactive calls.

The subject of this assay is NCI-H460 lung. The experiment in a line: NCI-60 one-dose screen, 48 h (100 = growth as untreated, 0 = no growth, -100 = all killed). Conditions: 10 µM unless noted.
With `COc1ccc(-c2cn(-c3ccccc3)c(-c3ccccc3)n2)cc1OC`, the growth was 70.5% (inactive).

For `O=c1ccn(C2OC(CO)C(O)C2F)c(=O)[nH]1` (configuration not stated), the growth is 113% (inactive).

`c1ccc(N2CCN(c3nncc4ccccc34)CC2)nc1`: the growth is 108% (inactive).

With `CCOc1ccccc1C(=O)OCC(=O)Nc1cccc(S(=O)(=O)N(C)C)c1`, the growth is 102% (inactive).

Turning to `O=[N+]([O-])c1ccc(N/N=C\c2ccccc2[N+](=O)[O-])nc1`, the growth was 101% (inactive).

For the molecule `O[C@@H]1Cc2ccc3ccccc3c2N[C@H](c2ccoc2)C1`, the growth was 116% (inactive).

For the molecule `CCOC(=O)/C=C(/C)Sc1cc(O)c2ccccc2c1O`, the growth is -64% (active).

For `CCc1ccc(CCN2C(=O)c3ccccc3C2=O)nc1`, the growth was 103% (inactive).

Regarding `O=C1C(=O)c2ccc(Br)cc2-c2cc(Br)ccc21`, the growth is 78.8% (inactive).

On to `COc1cc(/C=C/C(=O)N2CCN(C(=O)/C=C/c3ccccc3)CC2)cc(OC)c1OC`, for which the growth is 105% (inactive).

As to `Cc1nn(-c2ccc(Cl)cc2)c2nc3c(nc12)C(=O)c1ccccc1-3`, the growth was 12.6% (inactive).

As for `COc1cc(C2NC(c3ccc(Cl)cc3)C(C)/C(=N/NC(N)=S)C2C)cc(OC)c1OC` (configuration not stated), the growth is 100% (inactive).

Take `COC(=O)c1ccc2c(c1)nc(-c1ccc(O)c(OC)c1)n2-c1cc(C(C)(C)C)[nH]n1`: the growth is 96.3% (inactive).

As to `COC(=O)[C@]1(C(C)C)N[C@H](c2cn(-c3ccccc3)nc2-c2ccccc2)[C@@H]2C(=O)N(c3ccc(Cl)cc3)C(=O)[C@@H]21`, the growth is 105% (inactive).

With `C[n+]1c2ccccc2c(NC2CCNCC2)c2[nH]c3ccccc3c21`, the growth is -0.0252% (active).

With `COc1cc2c(cc1OCCCCCn1c(-c3ccc(OCc4ccccc4)cc3)nc3cc(N4CCOCC4)ccc31)N=C[C@@H]1CCCN1C2=O`, the growth was -3.28% (active).

Regarding `CSc1nnc(C2=CC(=O)c3ccccc3C2=O)n1-c1ccccc1`, the growth is 83.6% (inactive).

Turning to `COc1cccc2c1O/C(=C\c1c([N+](=O)[O-])ncn1C)C2=O`, the growth was 109% (inactive).

Consider `CCC1=C(c2ccc(OC)cc2)C(C)(C)Oc2c1ccc(O)c2CN1CCCC1`, for which the growth is -38.1% (active).

As to `CCCCn1c(Cc2ccc(Cl)cc2)nc2cc(OC)c(OC)cc2c1=O`, the growth was 90.6% (inactive).

Take `ClC1C2CC(c3ccccc32)C1Cl` (configuration not stated): the growth was 110% (inactive).

Consider `CC(c1ccccn1)C(C)(O)C(C)c1ccccn1` (configuration not stated), for which the growth was 113% (inactive).

With `O=C(Nc1ccccc1Cl)c1cnc2ccc(C3CCNCC3)cn12`, the growth was 86.4% (inactive).

For the molecule `O=C(OCCBr)c1ccc(Cl)c([N+](=O)[O-])c1`, the growth is 103% (inactive).

For the molecule `CO[C@H]1/C=C/O[C@@]2(C)Oc3c(C)c(O)c4c(O)c(c(/C=N/N5CCN(C)CC5)c(O)c4c3C2=O)NC(=O)/C(C)=C\C=C\C(C)[C@H](O)[C@@H](C)[C@@H](O)[C@@H](C)[C@@H](OC(C)=O)[C@@H]1C` (some centres not stated), the growth is 103% (inactive).

With `CC(=O)c1nc2ccccc2n1CCn1cc(CC(N)C(=O)O)c2ccccc21` (configuration not stated), the growth was 115% (inactive).

For the molecule `CCCCCCOc1ccc(/C=N/NC(N)=S)cc1`, the growth is 92.6% (inactive).

Regarding `Cc1ccccc1NC(=O)c1cc2ccccc2cc1O`, the growth is 38% (inactive).

Consider `CC[C@]1(O)CC2CN(CCc3c([nH]c4ccccc34)[C@@](C(=O)OC)(c3cc4c(cc3OC)N(C)[C@H]3[C@@](O)(C(=O)OC)[C@H](OC(C)=O)[C@]5(CC)C=CCN6CC[C@]43[C@@H]65)C2)C1` (some centres not stated), for which the growth is 2.54% (active).

`CN(C)c1ccc(/C=C(\C#N)c2nc3ccccc3c(=O)[nH]2)cc1`: the growth is 87.3% (inactive).

Take `CC(=O)c1cc(C(=O)c2ccc3c(c2)Sc2ccccc2N3)c2c(C)cc(C)cn12`: the growth was 0.69% (active).

For `CCn1c2ccccc2c2ccc(C(C)=O)cc21`, the growth was 108% (inactive).

Regarding `Clc1ncn[nH]1`, the growth was 111% (inactive).

With `Cc1cc(N2CCOCC2)nc(N2CCOCC2)n1`, the growth was 99.4% (inactive).

Take `Oc1ccc(Cc2ccc(O)c(C3CC(c4ccc(Cl)cc4)=NN3)c2)cc1C1CC(c2ccc(Cl)cc2)=NN1` (configuration not stated): the growth is 4.56% (active).

As to `c1cncc(CNc2ccccc2-c2nnc(Nc3ccc4c(c3)OCO4)o2)c1`, the growth was 9.93% (active).

On to `COc1cc2c(C#N)n3c(c2cc1OC)C(=O)C(c1ccccc1)Oc1ccccc1-3` (configuration not stated), for which the growth is 66.9% (inactive).
